The values below come from PubChem BioAssay.

Assay [1] in a line: HepG2 liver cancer cell viability effects, profiling panel, resazurin fluorescence, 24 h, PK04 Diversity Set (AID 1172). Note: test concentration not given here. As to conditions: higher = more signal. A general note: Resazurin is reduced to fluorescent resorufin, in cell work by metabolically active cells.
Assay [2] is described as follows: basal S. cerevisiae growth modulation, no modifier, primary screen, OD600, strain BY4716, 24 h, basal condition (AID 1173). The settings on record: OD600, 24 h, higher = more signal, called active from +8 up or from −8 down.
The nature of assay [3]: MM1S myeloma cell viability, profiling panel, resazurin fluorescence, basal, 24 h, PK04 Diversity Set (AID 1174).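 Note: MM1S multiple myeloma cell line; test concentration not given here.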 The settings on record: higher = more signal, called active from +8 up or from −8 down.
Assay [4] concerns the target Dihydroorotate dehydrogenase (quinone), mitochondrial (Plasmodium falciparum (isolate 3D7)) (UniProt Q08210). Description: PfDHODH enzyme inhibitors, primary screen, biochemical, C-terminal His tag, absorbance 600 nm (AID 1175).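 Note: recombinant parasite enzyme with a five histidine tag at its C terminus; test concentration not given here.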 As to conditions: DCIP absorbance 600 nm, higher = more signal, called active from +8 up or from −8 down.
Assay [5] can be described thus: P. aeruginosa biofilm formation inhibitors, primary screen, strain PAO1, LB-PBS medium, absorbance 600 nm (AID 1176). Note: test concentration not given here. As to conditions: P. aeruginosa PAO1 growth/biofilm, A600, 12 h; higher = more signal.
The nature of assay [6]: S. cerevisiae RM11-1a growth modifiers, primary screen, strain RM11-1a, OD600, basal, 24 h (AID 1177).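 Note: cultures grown under basal conditions with no added stressor; test concentration not given here.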 As to conditions: OD600, 24 h, higher = more signal, called active from +8 up or from −8 down.
The nature of assay [7]: E. coli acrAB mutant growth effects, primary screen, E. coli filamentation inducers, strain DRC39, OD650, 24 h (AID 1178).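 Note: growth measured as culture turbidity by optical density at 650 nm; test concentration not given here.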 As to conditions: higher = more signal, called active from +8 up or from −8 down.
Assay [8] in a line: E. coli acrAB mutant growth effects, primary screen, E. coli filamentation inducers, strain DRC39, OD650, 48 h (AID 1179).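 Note: screen aims at cell division blockers that make cells filament.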 The settings on record: E. coli DRC39 delta-acrAB growth, higher = more signal, called active from +8 up or from −8 down.
Assay [9] in a line: RPMI8226 myeloma cell viability, profiling panel, resazurin fluorescence, basal, 24 h, PK04 Diversity Set (AID 1180).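 Note: RPMI8826 multiple myeloma cell line at 5000 cells per well; test concentration not given here.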 The settings on record: higher = more signal.
Assay [10] deals with E3 ubiquitin-protein ligase XIAP (Homo sapiens) (UniProt P98170). Description: XIAP binders, primary screen, biophysical, small-molecule microarray, fluorescence 635 nm (AID 1181).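 Note: score merges 667 nm emission and signal to noise over triplicate slides.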 As to conditions: small-molecule microarray binding, higher = more signal.

Each structure is given as a SMILES string. The source made the active and inactive calls. Unless noted, the rule behind the calls is not given here.

Dihydroorotate dehydrogenase (quinone), mitochondrial (Plasmodium falciparum (isolate 3D7)), sequence (Q08210 whole entry, looked up): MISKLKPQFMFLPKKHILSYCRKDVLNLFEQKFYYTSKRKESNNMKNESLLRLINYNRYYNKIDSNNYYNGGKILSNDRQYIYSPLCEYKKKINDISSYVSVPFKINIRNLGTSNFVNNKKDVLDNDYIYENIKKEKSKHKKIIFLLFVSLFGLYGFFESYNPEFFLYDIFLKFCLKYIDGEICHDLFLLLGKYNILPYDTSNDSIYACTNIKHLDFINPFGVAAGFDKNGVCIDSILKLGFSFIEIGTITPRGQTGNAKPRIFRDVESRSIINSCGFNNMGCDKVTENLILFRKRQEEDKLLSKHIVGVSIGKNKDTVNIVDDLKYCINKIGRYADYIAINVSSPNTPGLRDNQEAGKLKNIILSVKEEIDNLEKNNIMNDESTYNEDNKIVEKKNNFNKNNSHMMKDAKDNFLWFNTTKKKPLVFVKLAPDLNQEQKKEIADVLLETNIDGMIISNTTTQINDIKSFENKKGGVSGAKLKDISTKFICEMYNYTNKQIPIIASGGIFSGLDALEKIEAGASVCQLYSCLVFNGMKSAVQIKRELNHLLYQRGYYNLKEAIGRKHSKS
E3 ubiquitin-protein ligase XIAP (Homo sapiens), sequence (P98170 whole entry, looked up): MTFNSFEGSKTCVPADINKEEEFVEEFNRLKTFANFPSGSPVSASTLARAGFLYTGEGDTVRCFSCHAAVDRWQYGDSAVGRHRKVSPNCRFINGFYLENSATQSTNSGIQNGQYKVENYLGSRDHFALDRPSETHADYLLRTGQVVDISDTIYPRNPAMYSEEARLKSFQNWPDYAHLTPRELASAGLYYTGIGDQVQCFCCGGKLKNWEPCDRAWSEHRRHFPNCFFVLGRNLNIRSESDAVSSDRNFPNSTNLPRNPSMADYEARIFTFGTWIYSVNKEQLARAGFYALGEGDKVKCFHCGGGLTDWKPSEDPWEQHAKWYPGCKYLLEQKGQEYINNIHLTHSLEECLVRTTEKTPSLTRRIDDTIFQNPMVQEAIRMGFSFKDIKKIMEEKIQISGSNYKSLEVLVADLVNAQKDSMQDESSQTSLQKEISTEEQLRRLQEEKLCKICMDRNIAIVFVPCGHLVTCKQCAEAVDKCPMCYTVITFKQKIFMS

For `C=CC1c2cc(O)c(OC)cc2CCN1Cc1cccc(OC(F)(F)F)c1` (stereo not given), the z-score in assay [1] is 0.125; in assay [2], -16.7 (active); in assay [3] it was -4.17 (inactive); in assay [5] it was 0.0898 (inactive); in [6], -13.7 (active); in assay [7], 1.2 (inactive). Also, the z-score was 0.738 (inactive) in assay [8] and -2.3 in assay [9]. Further, the values for the composite z-score in [4] and in [10] were -5.06 (inactive) and 0.0304, respectively.

With `O=C1C2C=CC(C(O)c3ccc(F)cc3)N(Nc3ccc([N+](=O)[O-])cc3)C2C(=O)N1c1ccccc1` (stereo not given), the z-score in assay [1] is 0.349; in assay [2], 0.579 (inactive); in assay [3], -0.115 (inactive); in assay [5], 0.862 (inactive); in [6], -0.228 (inactive); in [7], -1.47 (inactive). The figures for the z-score in assay [8] and in [9] were -0.639 (inactive) and -0.152, respectively. For the same compound, the composite z-score in assay [4] was -0.0421 (inactive); in assay [10], 0.135.

In the case of `COC(=O)[C@@]1(Cc2ccc(OC)cc2)[C@H]2c3cc(C(=O)N4CCCC4)n(CCc4ccc(O)c(O)c4)c3C[C@H]2CN1C(=O)c1ccccc1`, the z-score in [1] was -1.37; in [2], 1.04 (inactive); in assay [3], -1.79 (inactive); in assay [5] it was 2.16 (inactive); in assay [6], 0.397 (inactive); in assay [7], -0.215 (inactive). Further, the z-score was -0.163 (inactive) in assay [8] and -1.33 in assay [9]. The composite z-score in assay [4] was -0.487 (inactive); in [10], 0.0517.

For `COCCCNC(=O)[C@]1(Cc2ccccc2)N=C(c2ccc(OCCCO)cc2)O[C@@H]1c1ccccc1CN=[N+]=[N-]`, the z-score in assay [1] was -0.316; in assay [2], -1.29 (inactive); in assay [3], -0.491 (inactive); in assay [5], 1.8 (inactive); in assay [6], 0.0435 (inactive); in assay [7], 0.228 (inactive). In addition, the z-score in [8] is 1.55 (inactive); in [9] it was -1.08. The results for the composite z-score in assay [4] and in [10] were -0.925 (inactive) and 0.0136, respectively.

Consider `CN(C)CCCCCCNC(=O)[C@@H]1C[C@@H]2C(=O)N[C@@H](CCCC[N+](C)(C)C)C(=O)N2[C@@H]1c1ccc(O)cc1`, for which the z-score is -0.916 in [1]; -0.661 (inactive) in assay [2]; -1.07 (inactive) in assay [3]; -0.0212 (inactive) in assay [5]; -0.0569 (inactive) in [6]; 0.301 (inactive) in assay [7]. For the same compound, the values for the z-score in assay [8] and in [9] were 0.575 (inactive) and -0.746, respectively. For the same compound, the values for the composite z-score in assay [4] and in [10] were -1.06 (inactive) and 0.0785, respectively.

Take `CC(C)Cc1ccc(CN2CC[C@@H](N)C2)cc1`: the z-score was 1.51 in assay [1]; -12.8 (active) in assay [2]; -1.49 (inactive) in assay [3]; -0.271 (inactive) in assay [5]; -0.0782 (inactive) in assay [6]; 1.47 (inactive) in assay [7]. Further, the z-score in [8] was 0.611 (inactive); in assay [9], -0.681. Moreover, the composite z-score in [4] is 4.28 (inactive); in assay [10] it was -0.269.

In the case of `C=CCOC(=O)[C@H]1[C@@H]2C(=O)O[C@@H](c3ccccc3)[C@@H](c3ccccc3)N2[C@@H](c2ccc(OCCOC(=O)[C@@H]3C[C@@H]4C(=O)N5CCC[C@H]5C(=O)N4[C@@H]3c3cccc(OCCO)c3)cc2)[C@]12C(=O)Nc1ccc(I)cc12`, the z-score in [1] is -0.536; in assay [2] it was 0.509 (inactive); in assay [3], -0.424 (inactive); in assay [5], 3.85 (inactive); in assay [6] it was 1.29 (inactive); in assay [7], 0.021 (inactive). Further, the z-score is -0.0471 (inactive) in assay [8] and -0.442 in assay [9]. Moreover, the values for the composite z-score in assay [4] and in assay [10] were -0.49 (inactive) and -0.0203, respectively.

`CN(C)CCCCCCNC(=O)[C@@H]1C[C@@H]2C(=O)N3CCC[C@H]3C(=O)N2[C@@H]1c1ccc(O)cc1`: the z-score in assay [1] was -0.627; in [2], -0.732 (inactive); in assay [3], -0.235 (inactive); in assay [5], 1.82 (inactive); in assay [6], -2.55 (inactive); in [7], 0.966 (inactive). Besides, the z-score in assay [8] is 1.64 (inactive); in assay [9] it was -0.198. For the same compound, the composite z-score in [4] is -1.7 (inactive); in assay [10], 0.117.

Consider `NCCCCCNC(=O)[C@H]1C[C@H]2C(=O)N3CCC[C@H]3C(=O)N2[C@H]1c1ccc(O)cc1`, for which the z-score in [1] is -0.0962; in [2] it was -0.0403 (inactive); in assay [3], -0.225 (inactive); in assay [5], 0.174 (inactive); in [6], -0.835 (inactive); in assay [7], -0.363 (inactive). Besides, the z-score in assay [8] is -0.39 (inactive); in [9], -0.485. Also, the composite z-score in [4] is -0.572 (inactive); in assay [10], 0.247.

With `O=C1C2C=CC(C(O)COCc3ccccc3)N(Nc3ccc([N+](=O)[O-])cc3)C2C(=O)N1c1ccccc1` (stereo not given), the z-score in assay [1] is 0.0505; in assay [2] it was 0.858 (inactive); in assay [3] it was 0.391 (inactive); in assay [5] it was 0.589 (inactive); in assay [6] it was 0.498 (inactive); in [7] it was 0.24 (inactive). Moreover, the z-score in assay [8] was 0.613 (inactive); in assay [9] it was 0.948. In addition, the figures for the composite z-score in assay [4] and in assay [10] were -0.262 (inactive) and 0.0604, respectively.

Take `COc1ccc(NN2C(C(O)c3ccc(N(C)C)cc3)C=CC3C(=O)N(C4CCCCC4)C(=O)C32)cc1` (stereo not given): the z-score is 0.252 in assay [1]; -0.796 (inactive) in assay [2]; -0.0447 (inactive) in [3]; 0.862 (inactive) in assay [5]; -0.0156 (inactive) in assay [6]; -0.723 (inactive) in assay [7]. Further, the z-score is -0.224 (inactive) in assay [8] and -1 in assay [9]. Moreover, the composite z-score in [4] was 0.128 (inactive); in assay [10], 0.17.
